Reference: PubChem BioAssay (NCATS)
Results filed as inconclusive are left out. Calls of active or inactive are those of the source. The call rests on the fitted dose curve; in most records, active means well fitted curve in the direction sought with a large enough effect; inconclusive means small, poorly fitted or top-dose-only effect, or another doubt; inactive means no such curve, though single readings can be large; an effect the other way counts as inactive or inconclusive.

Key:
[1] = qHTS to identify inhibitors of the type 1 interferon - major histocompatibility complex class I in skeletal muscle: primary screen against the NCATS LOPAC collection (AID 1347405);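 further: lytic HiBiT luminescence reporting HLA-B protein level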; further: potency means the concentration at half of the fitted maximal effect
Method in brief: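 CRISPR-engineered immortalized human myoblasts (C25cl48) with HiBiT fused to endogenous HLA-B*08:01, stimulated with 4 ng/ml IFN-beta. LOPAC compounds tested as a 7-point 1:4.3 titration (top 46 uM final), 24 h at 37 C; lytic HiBiT luminescence read.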

[2] = qHTS for inhibitors of adenylyl cyclases using a fission yeast platform: a pilot screen against the NCATS LOPAC library (AID 1347410)
Method in brief: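 Fission yeast qHTS: CHP2027 cells (AC9-GNAS-PDE4D2, fbp1-GFP), 5x10^6 cells/mL working density, EMM + His/Lys/Ura; LOPAC at up to 57 µM final; 18 h dark, 30C; GFP by laser cytometry. DPI positive control, DMSO vehicle.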

[3] = 10-beta competent E. coli microbial cell viability qHTS against the NCATS CANVASS Library (AID 1347376)
Method in brief: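 10-beta competent E. coli (0.2 OD) were exposed overnight at 37C to compounds in an 11-point series. Viability was read as ATP-dependent BacTiter-Glo luminescence after 20 min at room temperature.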

[4] = qHTS for H2AX Agonists against the NCATS CANVASS Library (AID 1347378);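 further: phospho-H2AX S139 level in CHO-K1 lysates by TR-FRET emission ratio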
Method in brief: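 CHO-K1, 1000 cells/well, o/n 37C; cpd several conc, 3 hr 37C, 0.76% DMSO; lyse 30 min RT; cryptate anti-pH2AX(S139) + d2 anti-H2AX, 24 hr RT; HTRF 665/620.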

[5] = qHTS for Inflammasome Signaling Inhibitors: IL-1-beta AlphaLISA screen against the NCATS CANVASS Library (AID 1347379); details: THP-1 LPS/ATP, IL-1B AlphaLISA secretion, 16 h; at 57.5 µM (top of the series) unless noted;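 further: human THP-1 cells primed with LPS then triggered with ATP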
Method in brief: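 THP-1 cells pretreated 1 hr with compound (up to 57.5 uM final), then stimulated with LPS (250 ng/mL final) and ATP (1.25 mM final). Secreted IL-1B measured by AlphaLISA after 16 hr; glyburide as positive control.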

[6] = Inflammasome Signaling qHTS Counterscreen: IL-1-beta AlphaLISA counterscreen against the NCATS CANVASS Library (AID 1347381);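 further: cell-free check with purified IL-1β in medium and no THP-1 cells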
Method in brief: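 Cell-free interference check: compounds added to medium spiked with 4 pg purified IL-1β. Anti-IL-1β acceptor beads (6 ug/mL) with 0.6 nM biotinylated antibody added for 1 h at RT, then streptavidin donor beads (24 ug/mL) for 30 min in the dark. AlphaLISA read at 680/615 nm.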

[7] = Cytotoxicity qHTS for assessment of Hepg2 cells membrane integrity screened against the NCATS CANVASS Library (AID 1347387)
Method in brief: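 HepG2 cells (2000/well) attached overnight, then exposed 5 hr at 37C to compounds in an 11-point series (0.59 nM - 46 uM final). LDH release from damaged membranes read fluorometrically (CytoTox-ONE; 560/590 nm) after 10 min at room temperature.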

[8] = qHTS for Activators of p53 Stress Response Pathway screened against the NCATS CANVASS Library (AID 1347388)
Method in brief: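 p53RE-bla HCT-116 cells (4000/well) were plated 5 h at 37C, exposed to compounds for 16 h at 37C over an 11-point concentration series, then loaded with CCF4 for 2 h at room temperature; 460/530 nm emission ratio read.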

[9] = qHTS assay for small molecule disruptors of mitochondrial membrane potential screened against the NCATS CANVASS Library (AID 1347389); further: nearly all actives have a fitted effect of over 60% in size
Method in brief: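 HepG2 cells (2,000/well) plated overnight, then exposed to compounds in 11-point qHTS series for 1 h at 37C before 30 min Mito-MPS dye; depolarization read as fall in red aggregate (590 nm) to green monomer (535 nm) fluorescence.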

[10] = Secretion counterscreen for inhibitors of the SERCaMP assay screened against the NCATS CANVASS Library (AID 1347390);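 further: light from luciferase secreted into medium read as a measure of general secretion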
Method in brief: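 SH-SY5Y-GLuc STOP cells; 4 h attach; cpds 0.001 - 77 uM (qHTS, 11 pts), 20 h 37C/5% CO2; coelenterazine in glow buffer; luminescence, 5 s exposure.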

[11] = qHTS for activators of Nrf2/ARE signaling pathway screened against the NCATS CANVASS Library (AID 1347391); further: nearly all actives have a fitted effect of over 60% in size
Method in brief: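 ARE-bla HepG2 beta-lactamase reporter cells exposed to compounds for 16 h at 37C; CCF4 substrate 2 h, fluorescence at ex 405 nm, em 460/530 nm. Viability by CellTiter-Glo luminescence.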

[12] = qHTS for activators of dead-cell proteases activity screened against the NCATS CANVASS Library (AID 1347392);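 further: luminescence from protease leaking out of membrane-damaged cells cleaving impermeant substrate; rising signal means more cytotoxicity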
Method in brief: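 HepG2 cells (2000/well) attached 18 h at 37C, then exposed 5 h to compounds (11-point qHTS). Dead-cell protease activity read as luminescence from cell-impermeant AAF-aminoluciferin substrate after 15 min at room temperature.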

[13] = qHTS for inhibitors of ER calcium dysfunction: SERCaMP assay screened against the NCATS CANVASS Library (AID 1347393);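 further: lower secreted reporter signal means inhibitor of ER calcium depletion; nearly all actives have a fitted effect of over 40% in size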
Method in brief: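 qHTS in SH-SY5Y reporter cells: 16 h compound pretreatment, 4 h thapsigargin, then secreted Gaussia luciferase measured by luminescence.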

[14] = Vero-766 cells viability qHTS against the NCATS CANVASS Library: Counterscreen for Zika virus inhibition assay (AID 1347394); further: nearly all actives have a fitted effect of over 60% in size
Method in brief: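 Vero 766, no virus; 1000 cells/well; o/n attach; cpd 11-pt; 72 h, 37C, 5% CO2; CTG luminescence; cell-free media wells = 100% inhibition.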

[15] = qHTS for inhibitors of Wild type Zika virus screened against the NCATS CANVASS Library (AID 1347396);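 further: ATP luminescence of surviving cells so rescue from viral cell killing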
Method in brief: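 Vero 766 (African green monkey) cells, 1000 per well, attached overnight, then compounds were added in an 11-point series before wild-type Zika virus infection. After 72 h at 37C, cell viability was read as CellTiter Glo luminescence.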

[16] = Viability qHTS for inhibitors of the SERCaMP assay screened against the NCATS CANVASS Library (AID 1347400); further: nearly all actives have a fitted effect of over 70% in size
Method in brief: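 SH-SY5Y-GLuc SERCaMP MJH297-derived cells, 1000/well, plated 4 h, then exposed to compounds in an 11-point qHTS series for 48 h at 37C. Viability read as CellTiter-Glo luminescence.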

[17] = Redox Reaction Profiling qHTS: Assay Interference Panel against the NCATS CANVASS Library (AID 1347401)
Method in brief: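 Resazurin (5 uM) conversion to resorufin measured with 200 uM DTT in 50 mM HEPES pH 7.3, 50 mM NaCl. Compounds tested in 11-point qHTS series. Fluorescence (ex 525/em 598 nm) read before and after 15 min dark incubation.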

[18] = Validation qHTS assay for inhibitors of Activation Induced Cytidine Deaminase (AID): UDG Counterscreen signal (AID 1347427)
Method in brief: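 Counterscreen read of UDG activity (2 U/mL, 4/3x) in the FRET deamination format with AID (1 uM, 4/3x), DJC20/DJC23 substrates (250 nM, 4x), 4 h at room temperature. NaOH stop, fluorescence at 560 ex/665 em.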

[19] = qHTS for Antimalaria activity screened against the NCATS CANVASS Library (AID 1347380);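 further: Plasmodium falciparum strain Dd2 asexual parasites grown in red blood cells; nearly all actives have a fitted effect of over 40% in size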
Method in brief: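 Red blood cells infected with P. falciparum Dd2 (2.5% hematocrit final, 0.3% parasitemia) were exposed to compounds in an 11-point qHTS series for 72 hr at 37C under 5% O2 and 5% CO2. Lysis buffer with SYBR Green was then added for 18 hr, and fluorescence was read at 485/535 nm.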

[20] = qHTS to identify inhibitors of the type 1 interferon - major histocompatibility complex class I in skeletal muscle: primary screen against the NCATS Mechanism Interrogation Plate v5.0 (MIPE) Libary (AID 1347411); further: nearly all actives have a fitted effect of over 65% in size
Method in brief: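 Immortalized human myoblasts (C25cl48) with HiBit knocked into endogenous HLA-B*08:01 were stimulated with 4 ng/ml IFN-beta and given compounds in 11-point 1:3 titration from 46 uM. After 24 h at 37 C, lytic HiBiT luminescence was read.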

Measured: Potency

Cc1nc2c(OCc3ccccc3)cccn2c1CC#N
inactive: [1] | [2]

N[C@H](C(=O)O)[C@H]1C[C@@H]1C(=O)O
inactive: [1] | [2]

O=C(O)Cc1c[nH]c2ccc(O)cc12
inactive: [3] | [4] | [5] inactive [at 114 µM] | [6] | [7] | [8] | [9] | [10] | [11] | [12] | [13] | [14] | [15] | [16] | [17] | [1] | [2] | [18]

CCCCOc1cc(CC2CNC(=O)N2)ccc1OC (centres undefined)
inactive: [1] | [2]

Oc1ccc(Cn2cc[nH]c2=S)cc1
inactive: [1] | [2]

CN1C2CCC1CC(OC(c1ccccc1)c1ccccc1)C2 (centres undefined)
inactive: [1] | [2]

O=c1onc2cnc3ccccc3n12
inactive: [1] | [2]

Nc1ccc(N2C(=O)c3ccccc3C2=O)c(Cl)c1
inactive: [1] | [2]

c1ccc2nc(C3=NCCN3)ccc2c1
inactive: [1] | [2]

C#CC(N)CCC(=O)O (centres undefined)
inactive: [1] | [2]

COc1cc(CC(=O)O)ccc1O
inactive: [1] | [2]

CC(=O)NCCc1c[nH]c2ccc(O)cc12
inactive: [3] | [4] | [5] | [19] | [6] | [7] | [8] | [9] | [10] | [11] | [12] | [14] | [15] | [16] | [2] | [18]

O=c1[nH]ccc2c(O)cccc12
inactive: [1] | [2]

CCn1c(=O)[nH]c2cc(Cl)c(Cl)cc21
inactive: [2]
active: [1] 3.16 µM

NC(=O)c1cc[n+](CC2=C(C(=O)O)N3C(=O)[C@@H](NC(=O)[C@@H](c4ccccc4)S(=O)(=O)[O-])[C@H]3SC2)cc1
inactive: [1] | [2]

CC(=O)O[C@H]1CC2(C)[C@@H](C[C@@H](O)[C@H]3[C@@]4(C)CC[C@@H](O)[C@@H](C)[C@@H]4CC[C@@]32C)C1=C(CCC=C(C)C)C(=O)O (some centres undefined)
inactive: [1] | [2]

CC1=C(/C=C/C(C)=C/C=C/C(C)=C\C(=O)O)C(C)(C)CCC1
inactive: [1] | [2] | [20] | [18]

O=C(O)C1=CCCNC1
inactive: [1] | [2] | [18]
